{"source": "the antibiotic and cytotoxicity screens of Wong et al. (2023)", "note": "Out of some 39,000 compounds screened, about 3,300 (8.5%) were called active. What follows is part of a selection rich in actives, with near analogues and random picks from the rest.", "data": [{"system": "HepG2", "assay": "cytotoxicity call (relative viability < 0.9)", "conditions": "10 µM", "values": [{"smiles": "O=C(NO)c1cccc(C(=O)N/N=C/[C@H](O)[C@@H](O)[C@H](O)[C@H](O)CO[C@H]2O[C@H](CO)[C@H](O)[C@H](O)[C@H]2O)c1", "cytotoxicity call": "inactive"}, {"smiles": "Clc1ccc(CON=C(Cn2ccnc2)c2ccc(Cl)cc2Cl)c(Cl)c1.O=[N+]([O-])O", "cytotoxicity call": "inactive"}, {"smiles": "C[C@H]1CN([C@@H](C)CO)C(=O)c2cccc(NS(=O)(=O)c3ccc(Cl)cc3)c2O[C@H]1CN(C)Cc1ccc(-c2ccccc2)cc1", "cytotoxicity call": "inactive"}, {"smiles": "COc1ccc(S(=O)(=O)Nc2ccc3c(c2)C(=O)N([C@@H](C)CO)C[C@@H](C)[C@@H](CN(C)S(=O)(=O)c2ccc(Cl)cc2)OCCCC[C@H](C)O3)cc1", "cytotoxicity call": "inactive"}, {"smiles": "COCC(=O)N(C)C[C@H]1Oc2cc(-c3ccc(C#N)cc3)ccc2S(=O)(=O)N([C@H](C)CO)C[C@@H]1C", "cytotoxicity call": "inactive"}, {"smiles": "C[C@@H]1CN([C@H](C)CO)C(=O)c2cccc(NC(=O)NC3CCCCC3)c2O[C@@H]1CN(C)S(C)(=O)=O", "cytotoxicity call": "inactive"}, {"smiles": "O=C(C[C@H]1CC[C@H]2[C@@H](COC[C@@H](O)CN2S(=O)(=O)c2ccccc2)O1)NCCN1CCCC1", "cytotoxicity call": "inactive"}, {"smiles": "C[C@@H]1CN([C@@H](C)CO)C(=O)Cc2cc(NC(=O)NC3CCCCC3)ccc2O[C@H]1CN(C)Cc1ccc(C(F)(F)F)cc1", "cytotoxicity call": "inactive"}, {"smiles": "CC1(C)CCC2(C(=O)O)CCC3(C)C(=CCC4C5(C)CCC(O)C(C)(CO)C5CCC43C)C2C1", "note": "(stereo unspecified)", "cytotoxicity call": "inactive"}, {"smiles": "O=C(C[C@H]1CC[C@@H]2[C@H](COC[C@@H](O)CN2Cc2cc(F)ccc2F)O1)N[C@H]1CCN(Cc2ccccc2)C1", "cytotoxicity call": "active"}, {"smiles": "C[C@H]1CCCCO[C@@H](CN(C)Cc2ccc3c(c2)OCO3)[C@@H](C)CN([C@@H](C)CO)C(=O)c2cc(NC(=O)Nc3cccc4ccccc34)ccc2O1", "cytotoxicity call": "inactive"}, {"smiles": "C[C@@H]1CN([C@@H](C)CO)C(=O)Cc2cc(NS(=O)(=O)c3ccc(F)cc3)ccc2O[C@H]1CN(C)Cc1ccc(Oc2ccccc2)cc1", "cytotoxicity call": "inactive"}, {"smiles": "C[C@@H]1CCCCO[C@@H](CN(C)Cc2ccc3c(c2)OCO3)[C@@H](C)CN([C@@H](C)CO)C(=O)c2cc(NC(=O)C3CCCCC3)ccc2O1", "cytotoxicity call": "inactive"}, {"smiles": "C[C@@H]1CN([C@H](C)CO)C(=O)c2cccc(NC(=O)Nc3ccc(F)cc3)c2O[C@@H]1CN(C)Cc1ccc(C(F)(F)F)cc1", "cytotoxicity call": "inactive"}, {"smiles": "C[C@@H]1CN([C@H](C)CO)S(=O)(=O)c2ccc(C#CC3CCCC3)cc2O[C@@H]1CN(C)C(=O)Cc1ccncc1", "cytotoxicity call": "inactive"}, {"smiles": "C=C1CC2C3C=C(C)C4=CC(=O)CCC4(C)C3CCC2(C)C1(OC(C)=O)C(C)=O", "note": "(stereo unspecified)", "cytotoxicity call": "inactive"}, {"smiles": "COc1ccc(-c2oc3cc(O[C@@H]4O[C@@H](C)[C@H](O)[C@@H](O)[C@H]4O)cc(O)c3c(=O)c2O[C@@H]2O[C@H](CO)[C@@H](O)[C@H](O)[C@H]2O)cc1", "cytotoxicity call": "inactive"}, {"smiles": "C[C@@H]1CN([C@@H](C)CO)C(=O)Cc2cc(NC(=O)Nc3ccc(F)cc3)ccc2O[C@@H]1CN(C)Cc1ccc(Oc2ccccc2)cc1", "cytotoxicity call": "inactive"}, {"smiles": "CC(C)C(N)C(=O)OCCOCn1cnc2c(=O)[nH]c(N)nc21.Cl", "note": "(stereo unspecified)", "cytotoxicity call": "inactive"}, {"smiles": "O=C(C[C@@H]1CC[C@@H]2[C@H](COC[C@@H](O)CN2C(=O)c2ccc(F)cc2)O1)NCCCN1CCOCC1", "cytotoxicity call": "inactive"}, {"smiles": "COc1ccc(NC(=O)N(C)C[C@H]2OCCCC[C@@H](C)Oc3ccc(NC(=O)c4ccccc4)cc3C(=O)N([C@@H](C)CO)C[C@@H]2C)cc1", "cytotoxicity call": "inactive"}, {"smiles": "O=C(/C=C/c1ccc(O)c(O)c1)O[C@@H]1C[C@](O)(C(=O)O)C[C@@H](OC(=O)/C=C/c2ccc(O)c(O)c2)[C@H]1O", "cytotoxicity call": "inactive"}, {"smiles": "C[C@@H]1CN([C@H](C)CO)C(=O)c2cc(NC(=O)Nc3ccc(F)cc3)ccc2O[C@@H](C)CCCCO[C@@H]1CN(C)CC1CCCCC1", "cytotoxicity call": "active"}, {"smiles": "C[C@@H]1CN([C@@H](C)CO)C(=O)c2cc(NC(=O)C3CCCCC3)ccc2O[C@@H](C)CCCCO[C@@H]1CN(C)C(=O)Nc1cccc2ccccc12", "cytotoxicity call": "active"}, {"smiles": "C[C@@H]1CN([C@@H](C)CO)C(=O)c2cc(NC(=O)CCC(F)(F)F)ccc2O[C@@H](C)CCCCO[C@H]1CN(C)Cc1ccc(Cl)c(Cl)c1", "cytotoxicity call": "inactive"}, {"smiles": "C[C@H]1CCCCO[C@@H](CN(C)S(=O)(=O)c2cccs2)[C@@H](C)CN([C@@H](C)CO)C(=O)c2cc(NS(=O)(=O)c3ccc(Cl)cc3)ccc2O1", "cytotoxicity call": "inactive"}, {"smiles": "CCC(C)C1OC2(CCC1C)CC1CC(CC=C(C)C(OC3CC(OC)C(OC4CC(OC)C(O)C(C)O4)C(C)O3)C(C)C=CC=C3COC4C(O)C(C)=CC(C(=O)O1)C34O)O2", "note": "(stereo unspecified)", "cytotoxicity call": "active"}, {"smiles": "COc1ccc2c(O[C@H]3CCCC[C@@H]3OC)nccc2c1-n1ccnc1-c1c[nH]c2c(N)c(F)cc(C#N)c12", "cytotoxicity call": "active"}, {"smiles": "C[C@@H]1CN([C@@H](C)CO)C(=O)Cc2cc(NC(=O)Cc3ccccc3)ccc2O[C@@H]1CN(C)S(=O)(=O)c1cccs1", "cytotoxicity call": "active"}, {"smiles": "CS(=O)(=O)N1CCOC[C@]2(CN(C(=O)c3ccc[nH]3)CCO2)C1", "cytotoxicity call": "inactive"}, {"smiles": "C[C@H](CO)N1C[C@H](C)[C@H](CN(C)Cc2ccc(-c3ccccc3)cc2)Oc2ccc(NC(=O)Cn3cnnn3)cc2C1=O", "cytotoxicity call": "inactive"}, {"smiles": "CN1C(=O)[C@@H](O)N(c2ccccc2)C1=O", "cytotoxicity call": "inactive"}, {"smiles": "COc1ccc(CN(C)C[C@@H]2OCCCC[C@H](C)Oc3ccc(NC(=O)Nc4ccccc4)cc3C(=O)N([C@@H](C)CO)C[C@H]2C)cc1", "cytotoxicity call": "inactive"}, {"smiles": "C[C@@H]1CCCCO[C@@H](CN(C)C(=O)Nc2ccccc2)[C@H](C)CN([C@@H](C)CO)C(=O)c2cc(NS(=O)(=O)c3ccccc3)ccc2O1", "cytotoxicity call": "inactive"}, {"smiles": "COc1ccc(CCNC(=O)[C@@]2(Sc3ccc(C)cc3)CC(=O)N(Cc3ccccc3C(F)(F)F)[C@@H]2c2ccc(CO)cc2I)cc1", "cytotoxicity call": "inactive"}, {"smiles": "O=C1c2ccccc2[C@](Cc2ccccc2I)(C(=O)NCc2ccccc2)[C@H](c2ccc(CO)cc2)N1Cc1ccccc1C(F)(F)F", "cytotoxicity call": "inactive"}, {"smiles": "O=C(NCc1ccccc1)C1=C[C@H](c2ccc3c(c2)Cc2ccccc2-3)C[C@H](OCc2ccc(CO)cc2)O1", "cytotoxicity call": "inactive"}, {"smiles": "COc1ccc(NC(=O)N(C)C[C@@H]2OCc3ccccc3-c3c(n(C)c4ccccc34)C(=O)N([C@@H](C)CO)C[C@@H]2C)cc1", "cytotoxicity call": "inactive"}, {"smiles": "C[C@@H]1CN([C@@H](C)CO)C(=O)c2cc(NC(=O)CCCN(C)C)ccc2O[C@@H](C)CCCCO[C@H]1CN(C)Cc1ccc(C(F)(F)F)cc1", "cytotoxicity call": "inactive"}, {"smiles": "CC(=O)OCC(=O)C1(O)CCC2C3CCC4=CC(=O)CCC4(C)C3C(O)CC21C", "note": "(stereo unspecified)", "cytotoxicity call": "inactive"}, {"smiles": "N=C(N)N/N=C1\\CCc2c(C(=N)N)cccc21", "cytotoxicity call": "inactive"}]}]}
